According to ChEMBL document CHEMBL3988442, “University of Dundee, Small-Polar-MMV Screening Library” (2021):
For part of these data: Measured potencies and affinities stand elsewhere.

Legend:
Design in all cases: scale not given: direction of the effect not stated beside the values
[1] = target: Protein translocase subunit SecA (Escherichia coli (strain K12)) (UniProt P10408); assay: Assay to Identify E. coli SecA ATPase Inhibitors; format: functional; details: 30 µM
[2] = target: T1, Ubiquitin-activating enzyme e1, putative (Leishmania donovani (strain BPK282A1)) (UniProt E9BSI1); assay: Leishmania donovani Ubiquitin Activating Enzyme (LdE1); format: functional; details: 30 µM
T1 sequence (whole entry): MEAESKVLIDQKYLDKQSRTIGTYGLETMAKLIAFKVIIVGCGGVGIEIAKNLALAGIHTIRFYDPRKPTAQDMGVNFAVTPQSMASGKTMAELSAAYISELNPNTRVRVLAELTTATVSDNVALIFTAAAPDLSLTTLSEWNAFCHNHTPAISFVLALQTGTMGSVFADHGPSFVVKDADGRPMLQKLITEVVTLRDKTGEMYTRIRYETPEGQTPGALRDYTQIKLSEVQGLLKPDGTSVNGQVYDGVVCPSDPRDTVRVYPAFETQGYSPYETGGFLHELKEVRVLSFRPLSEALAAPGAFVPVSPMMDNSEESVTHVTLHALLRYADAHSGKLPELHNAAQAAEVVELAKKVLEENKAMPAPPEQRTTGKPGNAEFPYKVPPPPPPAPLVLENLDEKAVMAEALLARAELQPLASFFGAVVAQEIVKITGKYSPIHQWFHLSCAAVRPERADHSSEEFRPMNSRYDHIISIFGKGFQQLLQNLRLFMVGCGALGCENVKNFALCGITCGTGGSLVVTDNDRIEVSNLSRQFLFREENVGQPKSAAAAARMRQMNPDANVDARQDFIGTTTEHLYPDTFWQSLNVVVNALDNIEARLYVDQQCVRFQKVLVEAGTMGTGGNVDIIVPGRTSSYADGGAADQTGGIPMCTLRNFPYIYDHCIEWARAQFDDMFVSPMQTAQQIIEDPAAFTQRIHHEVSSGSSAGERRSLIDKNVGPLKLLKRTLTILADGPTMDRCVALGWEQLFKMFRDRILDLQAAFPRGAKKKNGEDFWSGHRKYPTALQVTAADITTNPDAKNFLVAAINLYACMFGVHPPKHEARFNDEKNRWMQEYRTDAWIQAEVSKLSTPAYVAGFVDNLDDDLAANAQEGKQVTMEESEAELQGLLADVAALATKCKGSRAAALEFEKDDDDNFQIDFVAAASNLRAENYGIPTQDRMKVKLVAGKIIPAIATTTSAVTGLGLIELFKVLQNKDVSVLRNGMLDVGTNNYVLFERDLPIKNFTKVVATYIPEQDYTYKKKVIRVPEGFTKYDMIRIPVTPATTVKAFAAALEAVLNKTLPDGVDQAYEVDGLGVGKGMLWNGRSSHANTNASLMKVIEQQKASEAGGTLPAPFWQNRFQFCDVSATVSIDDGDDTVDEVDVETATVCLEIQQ

[3] = target: Sialic acid-binding Ig-like lectin 9 (Homo sapiens) (UniProt Q9Y336); assay: Hs-Siglec9 ALPHAscreen SOP 20170721; details: 10 µM
Sequence of Sialic acid-binding Ig-like lectin 9 (Homo sapiens) (Q9Y336 whole entry): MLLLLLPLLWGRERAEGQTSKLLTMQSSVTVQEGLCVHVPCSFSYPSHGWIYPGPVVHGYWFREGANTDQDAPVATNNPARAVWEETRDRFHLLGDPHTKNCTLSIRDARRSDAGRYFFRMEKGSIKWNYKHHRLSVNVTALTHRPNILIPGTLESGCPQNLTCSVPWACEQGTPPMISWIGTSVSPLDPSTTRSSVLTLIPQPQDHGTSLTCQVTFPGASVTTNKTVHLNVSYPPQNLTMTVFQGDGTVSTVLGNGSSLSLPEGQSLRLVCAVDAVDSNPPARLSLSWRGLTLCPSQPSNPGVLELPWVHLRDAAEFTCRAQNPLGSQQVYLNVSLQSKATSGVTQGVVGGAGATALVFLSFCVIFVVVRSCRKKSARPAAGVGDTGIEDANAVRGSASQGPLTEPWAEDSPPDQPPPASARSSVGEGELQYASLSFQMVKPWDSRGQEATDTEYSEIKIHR

Trypanosoma cruzi = assay: Trypanosoma cruzi phosphomannomutase and mannose-1-phosphate guanylyltransferase assay; format: functional; details: 10 µM
[4] = target: T2, Arginase-2, mitochondrial (Homo sapiens) (UniProt P78540); assay: in vitro enzyme assay to detect the production of urea directly proportional to the activity of Arginase II; format: functional; details: 33.3 µM; note: in the data most compounds retested in dose-response had high values
T2 sequence (whole entry): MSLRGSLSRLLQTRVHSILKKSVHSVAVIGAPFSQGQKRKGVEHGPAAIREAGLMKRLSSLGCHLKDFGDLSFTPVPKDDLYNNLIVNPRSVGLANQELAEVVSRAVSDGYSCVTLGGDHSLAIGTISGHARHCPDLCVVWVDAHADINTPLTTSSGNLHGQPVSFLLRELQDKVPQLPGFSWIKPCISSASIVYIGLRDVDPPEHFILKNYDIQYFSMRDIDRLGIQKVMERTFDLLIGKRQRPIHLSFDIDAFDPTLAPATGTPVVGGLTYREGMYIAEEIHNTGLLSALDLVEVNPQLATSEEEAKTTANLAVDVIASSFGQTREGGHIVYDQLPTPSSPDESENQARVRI

[5] = target: T3, Proteasome subunit beta (Trypanosoma cruzi) (UniProt O96673); assay: Trypanosoma cruzi proteasome chymotrypsin-like activity (TcProtChymo) assay.; note: in the data most compounds retested in dose-response had high values; format: functional; details: 9.37 µM
T3 sequence (whole entry): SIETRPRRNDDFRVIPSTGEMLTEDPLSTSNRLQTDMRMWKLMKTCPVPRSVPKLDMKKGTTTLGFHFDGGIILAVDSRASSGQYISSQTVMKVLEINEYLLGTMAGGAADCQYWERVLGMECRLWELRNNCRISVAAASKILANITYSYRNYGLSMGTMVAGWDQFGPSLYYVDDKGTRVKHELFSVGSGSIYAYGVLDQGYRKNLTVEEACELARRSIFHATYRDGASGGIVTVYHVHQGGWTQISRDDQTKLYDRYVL

Homo sapiens = species: Homo sapiens; assay: To identify inhibition of the IFN signalling (Jak-Stat) pathway via expression of an eGFP reporter gene under the control of an IFN-stimulated response element (ISRE) containing MxA promoter.; format: functional; details: 30 µM
[6] = target: T4, Tyrosyl-tRNA synthetase, putative (Trypanosoma cruzi (strain CL Brener)) (UniProt Q4DSP6); assay: Trypanosoma cruzi tyrosyl tRNA synthetase (TcYRS) _High Tyrosine SOP; format: functional; details: 30 µM; note: in the data most compounds retested in dose-response had high values
T4 sequence (whole entry): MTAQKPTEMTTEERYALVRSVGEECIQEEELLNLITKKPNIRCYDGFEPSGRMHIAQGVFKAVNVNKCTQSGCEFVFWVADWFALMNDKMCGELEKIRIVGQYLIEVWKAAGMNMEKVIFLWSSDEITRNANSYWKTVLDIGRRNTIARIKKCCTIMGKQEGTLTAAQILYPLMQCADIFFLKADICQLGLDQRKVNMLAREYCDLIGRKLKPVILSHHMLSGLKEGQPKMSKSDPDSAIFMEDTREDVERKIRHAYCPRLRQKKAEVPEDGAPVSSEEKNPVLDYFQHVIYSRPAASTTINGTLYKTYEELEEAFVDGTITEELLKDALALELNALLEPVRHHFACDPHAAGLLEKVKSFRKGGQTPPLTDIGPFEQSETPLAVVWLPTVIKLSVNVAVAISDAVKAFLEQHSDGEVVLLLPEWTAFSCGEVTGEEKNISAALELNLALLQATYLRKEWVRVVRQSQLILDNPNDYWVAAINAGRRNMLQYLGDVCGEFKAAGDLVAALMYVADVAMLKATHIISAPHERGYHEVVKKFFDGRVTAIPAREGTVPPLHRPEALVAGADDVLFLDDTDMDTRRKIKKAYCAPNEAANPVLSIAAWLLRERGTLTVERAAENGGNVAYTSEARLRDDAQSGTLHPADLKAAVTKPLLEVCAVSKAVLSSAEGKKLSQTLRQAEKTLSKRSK

[7] = target: T4, Tyrosyl-tRNA synthetase, putative (Trypanosoma cruzi (strain CL Brener)); assay: Trypanosoma cruzi tyrosyl tRNA synthetase (TcYRS) SOP; format: functional; details: 30 µM
[8] = target: Chromo domain-containing protein 1 (Saccharomyces cerevisiae (strain ATCC 204508 / S288c) (Baker's yeast)) (UniProt P32657); assay: ScCHD-1 Enzyme Inhibition Assay; format: functional; details: 30 µM; note: in the data most compounds retested in dose-response had high values
Sequence of Chromo domain-containing protein 1 (Saccharomyces cerevisiae (strain ATCC 204508 / S288c) (Baker's yeast)) (P32657 whole entry, the tested form may be a part): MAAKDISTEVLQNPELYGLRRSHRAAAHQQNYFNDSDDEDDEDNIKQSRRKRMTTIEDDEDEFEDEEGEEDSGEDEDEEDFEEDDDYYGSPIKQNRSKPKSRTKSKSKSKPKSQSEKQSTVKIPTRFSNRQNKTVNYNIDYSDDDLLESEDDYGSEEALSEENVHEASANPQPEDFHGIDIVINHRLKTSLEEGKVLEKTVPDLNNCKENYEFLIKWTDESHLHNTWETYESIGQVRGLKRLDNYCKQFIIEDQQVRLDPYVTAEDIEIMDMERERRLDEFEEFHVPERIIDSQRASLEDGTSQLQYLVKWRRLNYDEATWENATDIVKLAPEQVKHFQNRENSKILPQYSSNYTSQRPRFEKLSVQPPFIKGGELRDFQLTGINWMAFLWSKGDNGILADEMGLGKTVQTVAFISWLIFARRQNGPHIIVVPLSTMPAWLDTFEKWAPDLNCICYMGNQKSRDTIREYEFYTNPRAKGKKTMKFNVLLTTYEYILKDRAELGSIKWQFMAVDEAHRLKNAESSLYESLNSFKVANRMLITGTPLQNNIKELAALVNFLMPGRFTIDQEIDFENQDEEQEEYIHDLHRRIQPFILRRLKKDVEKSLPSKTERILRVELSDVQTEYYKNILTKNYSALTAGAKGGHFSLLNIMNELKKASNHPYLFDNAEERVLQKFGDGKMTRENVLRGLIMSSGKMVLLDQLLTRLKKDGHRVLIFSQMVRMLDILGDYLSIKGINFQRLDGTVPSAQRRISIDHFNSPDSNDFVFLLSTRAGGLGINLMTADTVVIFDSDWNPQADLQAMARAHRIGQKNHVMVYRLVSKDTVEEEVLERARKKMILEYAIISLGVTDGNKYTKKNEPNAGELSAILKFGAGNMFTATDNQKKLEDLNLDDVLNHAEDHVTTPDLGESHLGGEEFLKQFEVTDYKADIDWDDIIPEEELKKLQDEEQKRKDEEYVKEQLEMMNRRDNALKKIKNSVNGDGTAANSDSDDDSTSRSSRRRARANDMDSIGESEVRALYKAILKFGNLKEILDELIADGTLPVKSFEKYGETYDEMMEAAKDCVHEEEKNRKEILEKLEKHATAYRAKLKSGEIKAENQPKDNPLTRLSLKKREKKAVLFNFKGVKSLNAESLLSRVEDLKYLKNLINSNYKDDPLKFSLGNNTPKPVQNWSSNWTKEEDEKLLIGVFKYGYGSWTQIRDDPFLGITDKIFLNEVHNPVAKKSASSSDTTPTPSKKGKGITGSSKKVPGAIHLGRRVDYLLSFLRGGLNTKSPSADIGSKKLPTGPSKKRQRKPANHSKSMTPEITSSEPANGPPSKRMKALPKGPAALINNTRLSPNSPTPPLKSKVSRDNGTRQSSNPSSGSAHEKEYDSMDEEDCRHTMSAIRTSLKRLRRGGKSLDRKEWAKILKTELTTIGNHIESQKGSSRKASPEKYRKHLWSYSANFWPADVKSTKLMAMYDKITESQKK

Sequence of Protein translocase subunit SecA (Escherichia coli (strain K12)) (P10408 whole entry): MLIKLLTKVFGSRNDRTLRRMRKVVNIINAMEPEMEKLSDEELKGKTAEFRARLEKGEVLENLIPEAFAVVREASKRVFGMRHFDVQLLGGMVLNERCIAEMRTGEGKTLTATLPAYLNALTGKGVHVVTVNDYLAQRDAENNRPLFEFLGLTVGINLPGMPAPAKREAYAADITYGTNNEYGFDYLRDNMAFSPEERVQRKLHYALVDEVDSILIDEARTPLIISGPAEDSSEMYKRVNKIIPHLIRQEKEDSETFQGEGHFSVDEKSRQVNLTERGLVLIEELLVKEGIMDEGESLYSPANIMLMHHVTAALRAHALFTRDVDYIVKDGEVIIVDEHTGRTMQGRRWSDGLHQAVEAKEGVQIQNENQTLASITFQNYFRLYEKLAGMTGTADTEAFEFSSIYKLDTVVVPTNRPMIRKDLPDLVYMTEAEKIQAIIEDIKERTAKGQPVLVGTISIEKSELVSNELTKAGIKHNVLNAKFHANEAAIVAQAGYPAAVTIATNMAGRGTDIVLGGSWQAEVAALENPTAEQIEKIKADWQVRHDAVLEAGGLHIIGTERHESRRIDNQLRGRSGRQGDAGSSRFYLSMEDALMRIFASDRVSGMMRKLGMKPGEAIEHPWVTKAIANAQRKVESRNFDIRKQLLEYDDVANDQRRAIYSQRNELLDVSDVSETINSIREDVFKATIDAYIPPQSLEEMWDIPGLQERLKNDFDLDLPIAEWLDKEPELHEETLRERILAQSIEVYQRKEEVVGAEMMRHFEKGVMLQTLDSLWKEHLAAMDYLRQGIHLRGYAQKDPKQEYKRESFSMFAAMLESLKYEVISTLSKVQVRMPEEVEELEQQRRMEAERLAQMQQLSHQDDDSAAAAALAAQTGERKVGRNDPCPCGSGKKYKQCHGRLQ

Structure (SMILES)	Percent Effect [1]	Percent Effect [2]	Percent Effect [3]	Percent Effect (Trypanosoma cruzi)	Percent Effect [4]	Percent Effect [5]	Percent Effect (Homo sapiens)	Percent Effect [6]	Percent Effect [7]	Percent Effect [8]
COC[C@@H]1CC[C@H]2[C@H](CCN2S(=O)(=O)c2ccc(F)cc2)O1	-2.35%	6.49%	-4.91%	-3.02%	-0.405%	12.1%	11.2%	4.74%	7.69%	-2.82%
Cc1nn(C)c(N2CCOCC2)c1CNC1CCc2cc(F)ccc21 (stereo not given)	-1.4%	20.8%	4.82%	-2.8%	11.7%	7.72%	0.31%	6.86%	18.8%	-4.69%
CC(C)c1cc(NC(=O)CN2CCC(N3CCNC3=O)CC2)on1	-2.95%	15.6%	8.63%	-6.16%	1.02%	0.877%	23.3%	5.88%	11.8%	-7.14%
CC(c1cccc(S(N)(=O)=O)c1)N(C)CCc1ccccc1 (stereo not given)	-0.406%	20.8%	-4.37%	-0.933%	-4.3%	10.9%	13.6%	6.86%	16.5%	-9.02%
CCn1ccnc1CN1CCCN(C(=O)c2cccn2C)CC1	-5.36%	12.8%	-19.1%	14%	-2.46%	8.79%	4.83%	2.39%	20.5%	31.3%
CS(=O)(=O)NCc1cc2n(n1)CCCN(Cc1nc3ccccc3[nH]1)C2	-9.74%	2.7%	1.38%	-1.46%	3.85%	6.16%	-1.07%	6.92%	9.76%	3.52%
NC(=O)CN1CCC(NC(=O)Nc2nccs2)CC1	-1.25%	15.4%	-19.1%	9.11%	-0.82%	13.1%	5.92%	1.44%	20.5%	-8.95%
CCCN(C(=O)COC)c1nc2c(s1)CCc1c-2cnn1C	6.68%	52%	21%	-3.16%	23.9%	2.79%	17.9%	-13.8%	-15%	-18.2%
CCCc1noc(CN2CCCC2c2c(C)nn(C)c2OC)n1 (stereo not given)	-8.89%	-2.67%	-1.2%	-1.61%	3.1%	2.29%	9.23%	-2.63%	-2.56%	-6.05%
Cc1cnn(C(C)C2CC2)c1NC(=O)c1cnccn1 (stereo not given)	-5.04%	0%	0.592%	1.07%	0.35%	-1.03%	16.7%	1.6%	4.88%	2.37%
COc1cccc(OC)c1CN1CCC2(CC(Nc3ccncn3)C2)C1 (stereo not given)	-0.631%	1.33%	2.05%	-4.93%	1.77%	3.61%	11.6%	5.29%	5%	-14%
COc1ccccc1OCC(=O)NS(=O)(=O)c1ccc(Br)s1	-3.35%	5.2%	18.6%	-2.61%	2.66%	6.14%	1.82%	-1.96%	7.06%	-3.46%
COc1cccc(-n2nnc(C(=O)N3CCCC3)c2C)c1	-0.683%	10.3%	-7.88%	2.72%	4.92%	7.25%	6.63%	7.18%	13.2%	-3.38%
c1ccc2cc(OCCN3CCn4c(nnc4C4CC4)C3)ccc2c1	-5.63%	-18.7%	-1.64%	1.61%	-5.32%	4.33%	-7.36%	1.58%	-10.3%	-10.9%
CC(=O)N1CCC2(CC1)C(=O)N(CC1CC1)c1ccccc12	-5.06%	9.09%	-0.719%	-3.56%	5.48%	10.6%	6.99%	3.87%	7.5%	-7.42%
Cc1cc(NCc2cccnc2)n2nc(C)cc2n1	-3.79%	2.7%	4.53%	-2.62%	1.75%	16.9%	17.8%	4.79%	14.6%	-3.52%
O=C(C1CCOCC1)N1CC[C@H]2C[C@@H](c3ccncn3)O[C@@H]2C1	-7.3%	3.9%	2.39%	5.55%	-6.48%	13.7%	-13.3%	3.68%	15.4%	25.1%
Cn1cc(CN2CCC3(CCCN3S(C)(=O)=O)CC2)cn1	-3.77%	-1.3%	-1.55%	-5.36%	-0.81%	1.15%	1.96%	-2.63%	-25.6%	-1.37%
CCn1cc2c(n1)C(COC)CN(Cc1ccccn1)C2 (stereo not given)	-4.98%	9.09%	-6.05%	-2.43%	-2.43%	16.7%	34.2%	2.63%	7.69%	-3.98%
CN(C)Cc1ccc(C2CCCCN2C(=O)c2cc(C3CC3)n[nH]2)cc1 (stereo not given)	-11.5%	-2.7%	0.279%	-2.23%	-1.05%	11.3%	19.7%	5.85%	9.76%	-0.312%
CC(C)(C)c1nnc(CN2CCOC(Cn3cncn3)C2)o1 (stereo not given)	-3.4%	17.9%	1.77%	9.67%	-6.56%	4.18%	8.6%	4.31%	18.1%	-4.15%
